Laboratory results published in PubChem BioAssay (NCATS).
Records with an inconclusive call do not appear. Values without a mark were called inactive. Calls of active or inactive are those of the source. Calls come from the whole dose curve; as a rule, active = well fitted cell-killing curve with a large enough effect; inconclusive = small, poorly fitted or top-dose-only effect, or effect the other way; inactive = no such curve, though single readings can be large or run the other way.
Potency is the fitted concentration of half-maximal effect.

Test: Quantitative High-Throughput drug screen in 47 multiple myeloma cell lines against the NCATS MIPE library collection: Karpas25_ECACC cell viability assay (AID 1918968; note: nearly all actives have a fitted effect of over 35% in size;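 for viability (% of control): 100% = DMSO only wells and 0% = media only wells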)
Conditions: Karpas25 myeloma viability, CellTiter-Glo ATP, 48 h; series mostly up to 45.8 µM; viability (% of control): at the top concentration
Summary of the method: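 Steps: seed 500 cells per well; pin-transfer MIPE 4.0 library; incubate 48 h at 37C, 5% CO2, humidified; add CellTiter-Glo, 5 min room temperature; read luminescence.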
With `O=C1Nc2ccc(Cl)cc2C(C#CC2CC2)(C(F)(F)F)O1` (stereo not drawn) the Potency was 20.9 µM (active). With `CN1CCN(CCOc2cc(OC3CCOCC3)c3c(Nc4c(Cl)ccc5c4OCO5)ncnc3c2)CC1` the Potency was 16.6 µM (active). In the case of `CC1(C)CCC[C@@]2(C)[C@@H]1CC[C@@]1(C)OC(=O)C[C@H]21`, the “viability (% of control)” value is reported as 105%. In the case of `CNC(=O)c1ccccc1Sc1ccc2c(C=Cc3ccccn3)n[nH]c2c1`, the Potency is reported as 16.6 µM (active). With `NC(=O)c1ccc2nc(-c3ccc(Oc4ccc(Cl)cc4)cc3)[nH]c2c1` the Potency was 4.69 µM (active). For `CC1(C)S[C@H]2[C@H](NC(=O)[C@@H](N)c3ccc(O)cc3)C(=O)N2[C@@H]1C(=O)O`, the Potency was 4.69 µM (active). For `O=C1C[C@@H](c2ccc(O)cc2)Oc2cc(O)cc(O)c21`, the “viability (% of control)” value was 85.6%. In the case of `CS(=O)c1ccc(-c2nc(-c3ccc(F)cc3)c(-c3ccncc3)[nH]2)cc1` (stereo not drawn), the Potency is reported as 8.55 µM (active). For `CCC(=O)NC[C@H](Cc1ccc(OCCc2nc(-c3ccccc3)oc2C)cc1)NC(C)=CC(=O)c1ccc(C(F)(F)F)cc1`, the “viability (% of control)” value was 131%. In the case of `NC[C@@H]1O[C@@H](O[C@H]2[C@@H](O)[C@H](O[C@@H]3[C@@H](O)[C@@H](N)C[C@H](N)[C@H]3O[C@H]3O[C@H](CN)[C@@H](O)[C@@H](O)[C@H]3N)O[C@H]2CO)[C@H](N)[C@@H](O)[C@@H]1O`, the “viability (% of control)” value is reported as 126%. With `CCC(CC)[C@H](NC(C)=O)[C@@H]1[C@H](O)[C@@H](C(=O)O)C[C@@H]1N=C(N)N` the “viability (% of control)” value was 101%. With `O=c1c(O)c(-c2ccc(O)cc2)oc2cc(O)cc(O)c12` the Potency was 9.35 µM (active). For `CO[C@H]1C(=O)[C@]2(C)[C@@H](OC)C[C@H]3OC[C@@]3(OC(C)=O)[C@H]2[C@H](OC(=O)c2ccccc2)[C@]2(O)C[C@H](OC(=O)[C@H](O)[C@@H](NC(=O)OC(C)(C)C)c3ccccc3)C(C)=C1C2(C)C`, the “viability (% of control)” value was 41.3%. In the case of `COc1ccc2cccc(CCNC(C)=O)c2c1`, the “viability (% of control)” value is reported as 126%. In the case of `CCNc1cc(NC2CCC(O)CC2)nc(Nc2ccc3c(ccn3Cc3ccccc3)c2)n1` (stereo not drawn), the Potency is reported as 18.7 µM (active). In the case of `C[C@@H]1CCN(C(=O)CC#N)C[C@H]1N(C)c1ncnc2[nH]ccc12`, the “viability (% of control)” value is reported as 96.7%. In the case of `NC1CCC(Nc2nc(Nc3ccc(C(=O)N4CCCCC4)cc3)c3ncn(-c4cccc(F)c4)c3n2)CC1` (stereo not drawn), the “viability (% of control)” value is reported as 84.8%. With `CN(C)Cc1ccc(-c2nc3cccc4c3n2CCNC4=O)cc1` the Potency was 23.5 µM (active). With `CC(C)C[C@H](CC(=O)O)C(=O)N[C@@H](Cc1c[nH]c2ccccc12)C(=O)N[C@@H](C)c1ccccc1` the “viability (% of control)” value was 117%. For `COc1cc(NC(=O)c2ccc(-c3ccc(Cl)cc3)o2)cc(OC)c1`, the Potency was 2.96 µM (active). In the case of `O=c1cc(-c2cccc3c2Sc2ccccc2S3)oc(N2CCOCC2)c1`, the Potency is reported as 14.8 µM (active). In the case of `CC(C)n1cnc2c(NCCCCCCNC(=O)OC(C)(C)C)nc(NCCO)nc21`, the Potency is reported as 23.5 µM (active). With `CO[C@H]1C=CO[C@@]2(C)Oc3c(C)c(O)c4c(O)c(c5c(c4c3C2=O)NC2(CCN(CC(C)C)CC2)N=5)=NC(=O)C(C)=CC=C[C@H](C)[C@H](O)[C@@H](C)[C@@H](O)[C@@H](C)[C@H](OC(C)=O)[C@H]1C` the Potency was 16.6 µM (active). For `O=C(O)c1ccccc1C(=O)Nc1ccc(-c2ccccc2)cc1`, the “viability (% of control)” value was 118%. For `Cc1ccc(C(C)(O)c2nc3ccccc3s2)c(C)c1` (stereo not drawn), the “viability (% of control)” value was 111%. In the case of `NC(CO)(CO)CCc1ccc(Sc2cccc(OCc3ccccc3)c2)cc1Cl`, the Potency is reported as 7.43 µM (active). With `O=C(O)[C@H]1O[C@H](Oc2cc3oc(-c4ccccc4)cc(=O)c3c(O)c2O)[C@H](O)[C@@H](O)[C@H]1O` the “viability (% of control)” value was 131%.

Test: Quantitative High-Throughput drug screen in 47 multiple myeloma cell lines against the NCATS MIPE library collection: KMS27_JCRB cell viability assay (AID 1918970); note: nearly all actives have a fitted effect of over 30% in size;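 for viability (% of DMSO): 100% = DMSO-only wells and 0% = media-only wells without cells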
Conditions: KMS27 myeloma cells, CellTiter-Glo ATP viability, 48 h; series mostly up to 45.8 µM; viability (% of DMSO): at the top concentration
Summary of the method: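 ATP-based viability (CellTiter-Glo luminescence) is measured in cells treated 48 h with approved and investigational drugs at 37 °C. Controls are DMSO-only wells for full viability and media-only wells for none.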
For `CC[C@H]1OC(=O)[C@H](C)C(=O)[C@H](C)[C@@H](O[C@H]2O[C@H](C)C[C@H](N(C)C)[C@@H]2O)[C@](C)(OC)C[C@@H](C)C(=O)[C@H](C)[C@H]2N(CCCCn3cnc(-c4cccnc4)c3)C(=O)O[C@]12C`, the “viability (% of DMSO)” value was 117%. With `CC(C)(C)C(=O)Oc1ccc2c(c1)nc(NC(=O)c1cccc([N+](=O)[O-])c1)n2CCCO` the “viability (% of DMSO)” value was 125%. In the case of `O=c1c(-c2ccc(O)cc2)coc2cc(O)ccc12`, the “viability (% of DMSO)” value is reported as 113%. For `C[C@H](NC(=O)C(=O)Nc1ccccc1C(C)(C)C)C(=O)N[C@@H](CC(=O)O)C(=O)COc1c(F)c(F)cc(F)c1F`, the Potency was 3.32 µM (active). In the case of `CCn1cc(C(=O)O)c(=O)c2ccc(C)nc21`, the “viability (% of DMSO)” value is reported as 115%. In the case of `CN1CCN(CCOc2cc(OC3CCOCC3)c3c(Nc4c(Cl)ccc5c4OCO5)ncnc3c2)CC1`, the Potency is reported as 16.6 µM (active). For `CC1(C)S[C@H]2[C@H](NC(=O)[C@@H](N)c3ccc(O)cc3)C(=O)N2[C@@H]1C(=O)O`, the Potency was 0.935 µM (active). In the case of `O=C1C[C@@H](c2ccc(O)cc2)Oc2cc(O)cc(O)c21`, the Potency is reported as 0.0118 µM (active). For `CS(=O)c1ccc(-c2nc(-c3ccc(F)cc3)c(-c3ccncc3)[nH]2)cc1` (stereo not drawn), the Potency was 21.5 µM (active). For `NC[C@@H]1O[C@@H](O[C@H]2[C@@H](O)[C@H](O[C@@H]3[C@@H](O)[C@@H](N)C[C@H](N)[C@H]3O[C@H]3O[C@H](CN)[C@@H](O)[C@@H](O)[C@H]3N)O[C@H]2CO)[C@H](N)[C@@H](O)[C@@H]1O`, the “viability (% of DMSO)” value was 122%. In the case of `CCC(CC)[C@H](NC(C)=O)[C@@H]1[C@H](O)[C@@H](C(=O)O)C[C@@H]1N=C(N)N`, the “viability (% of DMSO)” value is reported as 101%. In the case of `COc1ccc2cccc(CCNC(C)=O)c2c1`, the “viability (% of DMSO)” value is reported as 110%. For `CCNc1cc(NC2CCC(O)CC2)nc(Nc2ccc3c(ccn3Cc3ccccc3)c2)n1` (stereo not drawn), the Potency was 16.6 µM (active). For `CN(C)Cc1ccc(-c2nc3cccc4c3n2CCNC4=O)cc1`, the Potency was 20.9 µM (active). In the case of `O=C(O)c1ccccc1C(=O)Nc1ccc(-c2ccccc2)cc1`, the “viability (% of DMSO)” value is reported as 132%. For `NC(CO)(CO)CCc1ccc(Sc2cccc(OCc3ccccc3)c2)cc1Cl`, the Potency was 11.8 µM (active).
